# Test results as given in PubChem BioAssay (Tox21).
# Unmarked numbers belong to inactive results. Results filed as inconclusive are left out. Where a call stands in place of a potency, no number is given. Active and inactive are the calls of the source. Unless noted, the call rests on the fitted dose curve.
# Columns and labels:
# [1] = Nuclear factor erythroid 2-related factor 2/antioxidant responsive element (Nrf2/ARE) small molecule agonists: qHTS cell viability counter screen in human keratinocytes (AID 1919968; active means well fitted curve in the direction sought with a large enough effect in the repeat runs; an effect the other way counts as inactive or inconclusive; further: nearly all actives have a fitted effect of over 55% in size; further: potency means the concentration at half of the fitted maximal effect)
# Procedure, shortened: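 KeratinoSens cells (HaCaT keratinocytes stably carrying an ARE-luciferase reporter) were seeded at 1,500 cells/well and rested 5 h at 37 C/5% CO2. They were then exposed to compounds in DMSO for 23 h. Viability was read by CellTiter-Fluor fluorescence after 1 h.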
# [2] = Nuclear factor erythroid 2-related factor 2/antioxidant responsive element (Nrf2/ARE) small molecule agonists: luciferase reporter gene qHTS assay in human keratinocytes (AID 1919969); further: nearly all actives have a fitted effect of over 35% in size; further: potency means the concentration at half of the fitted maximal effect
# [3] = molecular target: Gonadotropin-releasing hormone receptor (Homo sapiens) (UniProt P30968); assay: Human gonadotropin-releasing hormone receptor (GnRHR) small molecule agonists, calcium flux assay in GnRHR-HEK293 cells (AID 1920063); further: nearly all actives have a fitted effect of over 35% in size
# Procedure, shortened: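 HEK293 cells stably expressing human GnRHR were plated 18 h at 37 °C, loaded with calcium dye 1 h at 37 °C, then given compound in agonist mode; fluorescence (Ex/Em 480/540) read kinetically for 3 min at 1 s intervals.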
# [4] = molecular target: KiSS-1 receptor (Homo sapiens) (UniProt Q969F8); assay: Human kisspeptin (KISS1R) small molecule agonists, calcium flux assay in KISS1R-HEK293 cells (AID 1920064; active means well fitted curve in the direction sought with a large enough effect in the repeat runs; an effect the other way counts as inactive or inconclusive)
# Procedure, shortened: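 HEK293 cells stably expressing human KISS1R were plated 18 h at 37 °C, loaded with calcium dye for 1 h at 37 °C, then given compound by pin tool. Fluorescence (Ex/Em 480/540) was read kinetically for 3 min.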
# [5] = G protein-coupled receptor (GPCR) small molecule agonists, calcium flux assay: HEK293 wild type cell line counter screen (AID 1920065)
# Procedure, shortened: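 Cells were plated and cultured 18 h at 37 C/5% CO2, then loaded with calcium dye for 1 h at 37 C. Compounds in DMSO were pin-transferred in agonist mode, and fluorescence (Ex/Em 480/540) was read kinetically for 3 min at 1 s intervals.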
# [6] = p53 small molecule agonists, cell-based qHTS assay with human liver microsomes (AID 1963577);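 further: p53 response element beta-lactamase reporter cells with liver microsomes plus NADPH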
# Procedure, shortened: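 p53RE-bla cells; 5 h settle, 37 C/5% CO2; cpd + HLM 0.5 mg/mL + NADPH 0.5 mg/mL (final); 16 h 37 C; LiveBLAzer 2 h RT dark; fluorescence readout.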
# [7] = p53 small molecule agonists, cell-based qHTS assay with rat liver microsomes (AID 1963578)
# Procedure, shortened: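 Rat liver microsome activation: microsomes 0.5 mg/mL, NADPH 0.5 mg/mL final; p53RE-bla cells, 16 h 37 C; LiveBLAzer readout, 2 h RT dark.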
# [8] = p53 small molecule agonists, cell-based qHTS assay with human liver microsomes: qHTS cell viability counter screen (AID 1963579); further: nearly all actives have a fitted effect of over 45% in size
# Procedure, shortened: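 Luminescent CellTiter-Glo read-out, 30 min at room temperature, gauged cytotoxicity in p53RE-bla cells exposed 16 h at 37 C to DMSO-dissolved compounds with metabolic activation by human liver microsomes and NADPH, each 0.5 mg/mL final.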
# [9] = p53 small molecule agonists, cell-based qHTS assay: qHTS cell viability counter screen (AID 1963581); further: nearly all actives have a fitted effect of over 45% in size; further: potency means the concentration at half of the fitted maximal effect
# Procedure, shortened: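 p53RE-bla HCT-116 cells were exposed to compounds for 16 h at 37 C; after the beta-lactamase FRET read in the same wells, CellTiter-Glo was added and luminescence (intracellular ATP) read after 30 min at room temperature.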
# [10] = p53 small molecule agonists, cell-based qHTS assay (AID 1963582; active means well fitted activation curve with a large enough effect in the signal ratio in the repeat runs, not every such curve was filed as active; the % refers to the signal ratio)
# Procedure, shortened: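 p53RE-bla beta-lactamase reporter cells rested 5 h at 37 C/5% CO2, then received compounds in DMSO by pin transfer and were incubated 16 h at 37 C. LiveBLAzer B/G FRET substrate was loaded for 2 h at room temperature before fluorescence reading.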
# [11] = molecular target: 5-hydroxytryptamine receptor 2A (Homo sapiens) (UniProt P28223); assay: 5-hydroxytryptamine receptor 2A (HTR2A) small molecule antagonists, cell-based qHTS assay (AID 1963586); further: nearly all actives have a fitted effect of over 45% in size
# Procedure, shortened: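 Antagonist-mode intracellular calcium assay: DOI (4 nM) added after 5 min compound pre-incubation at room temperature to dye-loaded HTR2A-CHO cells. Fluorescence followed for 3 min, sampled every second.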
# [12] = molecular target: 5-hydroxytryptamine receptor 2A (Homo sapiens) (UniProt P28223); assay: 5-hydroxytryptamine receptor 2A (HTR2A) small molecule agonists, cell-based qHTS assay (AID 1963587); further: nearly all actives have a fitted effect of over 30% in size
# Procedure, shortened: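 Kinetic calcium-flux fluorescence (2 min, 1 sec intervals) after compound addition in agonist mode. HTR2A-CHO cells were cultured 18 h, then dye-loaded 1 h at 37 C.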
# [13] = molecular target: Muscarinic acetylcholine receptor M1 (Homo sapiens) (UniProt P11229); assay: Cholinergic receptor muscarinic 1 (CHRM1) small molecule agonists, cell-based qHTS assay (AID 1963589); further: nearly all actives have a fitted effect of over 35% in size
# Procedure, shortened: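 CHO cells stably expressing human CHRM1, seeded 18 h at 37 C/5% CO2, dye-loaded 1 h at 37 C, then given compound in agonist mode; intracellular calcium fluorescence read kinetically at 1 s intervals. Fifteen concentrations, three independent runs.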
# [14] = cAMP Responsive Elements (CRE) small molecule antagonists, cell-based qHTS assay (AID 1963591; active means well fitted inhibition curve with a large enough effect in the signal ratio in the repeat runs, not every such curve was filed as active; the % refers to the signal ratio)
# Procedure, shortened: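 CRE-bla HEK293T cells were plated 18 h at 37 °C/5% CO2, pinned with compound in DMSO, then stimulated with NKH477 at 0.25 uM final for 3 h. LiveBLAzer B/G FRET substrate was added and plates incubated 2 h at room temperature.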
# [15] = molecular target: Beta-2 adrenergic receptor (Homo sapiens) (UniProt P07550); assay: Adrenergic beta2 receptor (ADRB2) small molecule antagonists, cell-based qHTS assay (AID 1963592); further: series mostly up to about 92 µM; nearly all actives have a fitted effect of over 50% in size
# Procedure, shortened: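 Cells (CHO, stable ADRB2 overexpression) incubated 18-20hr at 37C; compounds added from DMSO; agonist mix (1nM isoproterenol, 100uM IBMX, 25uM Ro-20-1724) added; 0.5hr RT; d2-cAMP and anti-cAMP-cryptate added; 1hr RT; 665/615 nm read.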
# [16] = molecular target: D(2) dopamine receptor (Homo sapiens) (UniProt P14416); assay: Dopamine D2 receptor (DRD2) small molecule agonists, cell-based qHTS assay (AID 1963594); further: nearly all actives have a fitted effect of over 35% in size
# Procedure, shortened: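 cAMP accumulation in DRD2-HEK293 cells measured by HTRF after 1 h detection; compounds added 10 min before NKH477 (200nM […]) forskolin-analogue stimulation, 30 min at room temperature, with Ro20-1724 present at 0.1 mM final.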
# [17] = molecular target: D(2) dopamine receptor (Homo sapiens) (UniProt P14416); assay: Dopamine D2 receptor (DRD2) small molecule antagonists, cell-based qHTS assay (AID 1963595; active means well fitted inhibition curve with a large enough effect in the signal ratio in the repeat runs, with a control signal flat; the % refers to the signal ratio; further: potency means the concentration at half of the fitted maximal effect)
# Procedure, shortened: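 Cells were plated and grown for 24 h at 37 °C. Ro20-1724 (0.1 mM final) went in first, then compound for 10 min. NKH477 (200 nM) with quinpirole (12 nM) followed for 30 min at RT, then HTRF detection reagents for 1 h.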
# [18] = cAMP Responsive Elements (CRE) small molecule agonists, cell-based qHTS assay (AID 1963590)
# Procedure, shortened: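 CRE-bla HEK 293T cells in DMEM with 10% dialyzed FBS, NEAA, pyruvate and 25 mM HEPES were plated 18 h at 37 C/5% CO2, then exposed to compounds in DMSO for 3 h before LiveBLAzer B/G FRET substrate addition.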
# [19] = molecular target: Muscarinic acetylcholine receptor M1 (Homo sapiens) (UniProt P11229); assay: Cholinergic receptor muscarinic 1 (CHRM1) small molecule antagonists, cell-based qHTS assay (AID 1963588); further: nearly all actives have a fitted effect of over 40% in size
# Procedure, shortened: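 CHRM1-CHO calcium-flux assay, antagonist mode. Cells were seeded 18 h, dye-loaded 1 h at 37 C and given compound for 5 min at RT, then acetylcholine was added at 50nM. FDSS fluorescence was read 3 min; 15 concentrations, three runs.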
# Beta-2 adrenergic receptor (Homo sapiens), sequence (P07550 whole entry, looked up): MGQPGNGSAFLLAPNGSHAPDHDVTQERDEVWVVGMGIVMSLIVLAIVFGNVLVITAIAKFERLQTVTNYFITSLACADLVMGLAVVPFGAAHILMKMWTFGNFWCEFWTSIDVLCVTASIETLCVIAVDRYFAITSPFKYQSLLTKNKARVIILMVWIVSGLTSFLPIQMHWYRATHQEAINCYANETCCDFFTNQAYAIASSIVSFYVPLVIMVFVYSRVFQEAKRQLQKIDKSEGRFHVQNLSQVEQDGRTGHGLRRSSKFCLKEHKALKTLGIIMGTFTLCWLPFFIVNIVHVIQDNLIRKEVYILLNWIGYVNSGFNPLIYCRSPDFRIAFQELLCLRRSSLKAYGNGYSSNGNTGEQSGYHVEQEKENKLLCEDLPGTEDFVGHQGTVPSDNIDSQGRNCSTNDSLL
# 5-hydroxytryptamine receptor 2A (Homo sapiens), sequence (P28223 whole entry, looked up): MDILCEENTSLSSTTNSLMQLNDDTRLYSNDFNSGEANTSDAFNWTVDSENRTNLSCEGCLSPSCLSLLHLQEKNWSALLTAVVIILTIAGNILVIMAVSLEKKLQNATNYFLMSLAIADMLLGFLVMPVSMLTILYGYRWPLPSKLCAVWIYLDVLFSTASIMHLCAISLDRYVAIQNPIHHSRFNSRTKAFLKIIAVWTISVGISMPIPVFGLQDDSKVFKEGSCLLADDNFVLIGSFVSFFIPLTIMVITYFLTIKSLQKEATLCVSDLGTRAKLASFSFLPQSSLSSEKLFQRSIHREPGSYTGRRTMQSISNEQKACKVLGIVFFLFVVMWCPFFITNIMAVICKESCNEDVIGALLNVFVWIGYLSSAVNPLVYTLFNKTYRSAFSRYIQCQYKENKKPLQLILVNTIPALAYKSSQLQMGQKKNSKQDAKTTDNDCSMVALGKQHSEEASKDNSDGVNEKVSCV
# Muscarinic acetylcholine receptor M1 (Homo sapiens), sequence (P11229 whole entry, looked up): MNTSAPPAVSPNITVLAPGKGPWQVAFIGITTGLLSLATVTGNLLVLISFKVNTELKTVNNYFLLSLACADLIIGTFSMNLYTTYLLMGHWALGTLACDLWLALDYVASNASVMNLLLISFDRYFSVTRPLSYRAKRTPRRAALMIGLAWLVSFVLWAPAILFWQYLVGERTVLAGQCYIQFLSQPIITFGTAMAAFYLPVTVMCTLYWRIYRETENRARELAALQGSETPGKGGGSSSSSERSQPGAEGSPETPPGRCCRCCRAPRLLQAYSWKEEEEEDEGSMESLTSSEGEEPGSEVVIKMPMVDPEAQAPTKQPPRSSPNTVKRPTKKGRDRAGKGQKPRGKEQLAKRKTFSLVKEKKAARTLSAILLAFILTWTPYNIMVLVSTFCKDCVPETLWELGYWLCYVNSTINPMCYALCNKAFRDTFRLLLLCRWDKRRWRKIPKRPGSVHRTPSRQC
# Gonadotropin-releasing hormone receptor (Homo sapiens), sequence (P30968 whole entry, looked up): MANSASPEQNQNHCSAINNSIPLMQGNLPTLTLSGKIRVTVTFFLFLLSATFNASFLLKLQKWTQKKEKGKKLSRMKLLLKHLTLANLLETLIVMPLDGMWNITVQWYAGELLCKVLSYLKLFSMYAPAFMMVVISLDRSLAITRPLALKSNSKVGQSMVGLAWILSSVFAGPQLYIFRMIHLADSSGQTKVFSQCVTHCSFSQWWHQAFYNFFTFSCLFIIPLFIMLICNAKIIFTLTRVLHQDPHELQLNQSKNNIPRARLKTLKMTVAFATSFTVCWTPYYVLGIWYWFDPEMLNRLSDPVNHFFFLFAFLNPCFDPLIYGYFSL
# KiSS-1 receptor (Homo sapiens), sequence (Q969F8 whole entry, looked up): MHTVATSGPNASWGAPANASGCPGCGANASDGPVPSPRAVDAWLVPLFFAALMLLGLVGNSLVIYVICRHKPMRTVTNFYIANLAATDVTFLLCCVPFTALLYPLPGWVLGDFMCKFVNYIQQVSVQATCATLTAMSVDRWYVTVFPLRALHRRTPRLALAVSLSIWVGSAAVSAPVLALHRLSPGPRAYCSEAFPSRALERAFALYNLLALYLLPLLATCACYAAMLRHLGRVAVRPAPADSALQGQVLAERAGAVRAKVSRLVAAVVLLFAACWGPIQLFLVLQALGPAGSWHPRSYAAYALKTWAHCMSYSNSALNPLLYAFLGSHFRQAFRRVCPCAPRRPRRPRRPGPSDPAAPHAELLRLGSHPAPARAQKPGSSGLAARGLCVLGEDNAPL
# D(2) dopamine receptor (Homo sapiens), sequence (P14416 whole entry, looked up): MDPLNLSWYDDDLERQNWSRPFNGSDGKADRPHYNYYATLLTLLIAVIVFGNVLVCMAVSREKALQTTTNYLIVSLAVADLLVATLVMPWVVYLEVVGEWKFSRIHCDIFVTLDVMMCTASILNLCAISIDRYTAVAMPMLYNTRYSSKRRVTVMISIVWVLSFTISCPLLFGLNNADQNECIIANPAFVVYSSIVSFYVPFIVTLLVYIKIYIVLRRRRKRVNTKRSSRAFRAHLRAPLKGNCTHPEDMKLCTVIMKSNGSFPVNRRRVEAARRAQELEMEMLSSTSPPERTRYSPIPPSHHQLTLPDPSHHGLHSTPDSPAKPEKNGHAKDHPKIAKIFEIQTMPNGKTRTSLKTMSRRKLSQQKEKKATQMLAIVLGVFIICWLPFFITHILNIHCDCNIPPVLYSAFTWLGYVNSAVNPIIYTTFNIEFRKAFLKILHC
SMILES,Potency [1],Potency [2],Potency [3],outcome [4],outcome [5],Potency [6],Potency [7],Potency [8],Potency [9],Potency [10],Potency [11],Potency [12],Potency [13],Potency [14],Potency [15],Potency [16],Potency [17],Potency [18],Potency [19]
O=C(OCCCCCOC(=O)c1ccccc1)c1ccccc1,inactive,inactive,inactive,inactive,inactive,inactive,inactive,inactive,inactive,inactive,inactive,inactive,inactive,inactive,inactive,inactive,inactive,–,–
CC1=NS(=O)(=O)c2cc(Cl)ccc2N1,inactive,inactive,inactive,inactive,inactive,inactive,inactive,inactive,inactive,inactive,–,–,–,inactive,inactive,inactive,inactive,inactive,–
COC(=O)CCCC(=O)O,inactive,inactive,inactive,inactive,inactive,inactive,inactive,inactive,inactive,–,inactive,inactive,inactive,inactive,inactive,inactive,–,inactive,inactive
C=CS(=O)(=O)O,inactive,inactive,inactive,inactive,inactive,inactive,inactive,inactive,inactive,–,inactive,inactive,inactive,inactive,inactive,inactive,inactive,inactive,inactive
CC(=O)Oc1cc2c(s1)CCN(C(C(=O)C1CC1)c1ccccc1F)C2 (stereo not given),inactive,inactive,inactive,inactive,inactive,inactive,inactive,inactive,inactive,inactive,inactive,inactive,inactive,–,inactive,–,inactive,–,inactive
O=C1[C@H]2CCCC[C@H]2C(=O)N1CCCCN1CCN(c2nsc3ccccc23)CC1,inactive,inactive,inactive,inactive,inactive,inactive,inactive,inactive,inactive,inactive,–,inactive,inactive,–,inactive,inactive,0.0027 µM (active),–,–
C=CCCCCCCCCC(=O)OCC,inactive,inactive,inactive,inactive,inactive,inactive,inactive,inactive,inactive,–,inactive,inactive,inactive,inactive,inactive,inactive,inactive,–,inactive
N#CCc1ccc(Cl)cc1Cl,inactive,inactive,inactive,inactive,inactive,inactive,inactive,inactive,inactive,inactive,inactive,inactive,inactive,inactive,inactive,–,inactive,–,inactive
CC(C)(O)CCCC1=CCC(C=O)CC1 (stereo not given),inactive,inactive,inactive,inactive,inactive,inactive,inactive,inactive,inactive,inactive,–,inactive,inactive,inactive,inactive,inactive,inactive,inactive,inactive
Cc1cccc(C)c1NC(=O)c1ccc(N)cc1,inactive,inactive,inactive,inactive,inactive,inactive,inactive,inactive,inactive,–,inactive,inactive,inactive,inactive,inactive,inactive,inactive,inactive,inactive
CCO,inactive,inactive,inactive,inactive,inactive,inactive,inactive,inactive,inactive,inactive,–,–,–,inactive,inactive,–,inactive,inactive,–
O=C(O)c1cc(Cl)cc(Cl)c1O,inactive,inactive,inactive,inactive,inactive,inactive,inactive,inactive,inactive,inactive,inactive,inactive,inactive,inactive,inactive,inactive,inactive,–,inactive
On1nnc2ccccc21,inactive,inactive,inactive,inactive,inactive,inactive,inactive,inactive,inactive,–,inactive,inactive,inactive,inactive,inactive,–,inactive,inactive,inactive
COc1cc(-c2nc(NC(=O)c3cc4cc(C)cc(C)c4n3CC(=O)O)sc2CCC2CCCCC2)c(OC)cc1Cl,17.7 µM (active),12.5 µM (active),inactive,inactive,inactive,inactive,inactive,inactive,6.65 µM (active),–,inactive,inactive,inactive,–,inactive,inactive,inactive,–,inactive
CCCCCCCCCOC(=O)c1ccccc1C(=O)OCCCCCCCCC,inactive,inactive,inactive,inactive,inactive,inactive,inactive,inactive,inactive,–,inactive,inactive,inactive,inactive,–,inactive,inactive,inactive,inactive
